Laboratory results published in PubChem BioAssay (NCI).
About 83,000 compounds went through this panel and 20% of them were active in at least one assay; those are over-represented in the sample as a whole.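 Plates (96-well) were seeded with cells, treated with compound at one concentration, and incubated for 48 hours before percent growth was determined.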 Calls of active or inactive are those of the source. How the source made its calls: active means growth percent below 10; inactive means the rest.

How the values were obtained:
Test in all cases: NCI-60 one-dose screen, 48 h (100 = growth as untreated, 0 = no growth, -100 = all killed)
[1] = system: HCT-15 colon; conditions: 10 µM unless noted
[2] = system: HT29 colon; conditions: 10 µM unless noted
[3] = system: SNB-75 CNS; conditions: 10 µM unless noted
[4] = system: SNB-19 CNS; conditions: 10 µM unless noted
[5] = system: U251 CNS; conditions: 10 µM unless noted
[6] = system: PC-3 prostate; conditions: 10 µM unless noted
[7] = system: UACC-62 melanoma; conditions: 10 µM unless noted
[8] = system: LOX IMVI melanoma; conditions: 10 µM
[9] = system: SK-MEL-28 melanoma; conditions: 10 µM unless noted
[10] = system: SK-MEL-2 melanoma; conditions: 10 µM unless noted
[11] = system: EKVX NSCLC; conditions: 10 µM unless noted
[12] = system: SN12C renal; conditions: 10 µM unless noted
[13] = system: UO-31 renal; conditions: 10 µM unless noted
[14] = system: TK-10 renal; conditions: 10 µM unless noted
[15] = system: ACHN renal; conditions: 10 µM unless noted
[16] = system: CAKI-1 renal; conditions: 10 µM unless noted
[17] = system: A498 renal; conditions: 10 µM unless noted
[18] = system: CCRF-CEM leukemia; conditions: 10 µM unless noted
[19] = system: SK-MEL-5 melanoma; conditions: 10 µM unless noted
[20] = system: MOLT-4 leukemia; conditions: 10 µM unless noted

Measured: growth

COc1ccc(C(=O)/C=C/c2cccc(Cl)c2)cc1S(N)(=O)=O
inactive: [3] 29.5% | [6] 31.7% | [10] 80.9% | [17] 111%
active: [1] -89.9% | [2] 0.678% | [4] 0.182% | [5] -97.1% | [7] -3.37% | [8] -87.4% | [9] -25.7% | [11] -73.5% | [12] -25.3% | [13] -67.6% | [14] -86.1% | [15] -89.3% | [16] -9.94% | [18] 6.96%

CC(=O)N1CCN(Cc2ccc3c(NNC(=O)c4cnccn4)nc4cc(F)ccc4n23)CC1
inactive: [1] 30.3% | [2] 35.9% | [3] 65.7% | [4] 25.4% | [5] 13.1% | [6] 40.9% | [8] 10.3% | [9] 30.4% | [10] 43.5% | [11] 16.2% | [12] 21.4% | [13] 10.6% | [14] 30.3% | [15] 11% | [17] 50.2%
active: [7] 9.03% | [18] 9.27%

COc1ccc(C(=O)/C=C/c2ccc(Cl)c(Cl)c2)cc1S(N)(=O)=O
active: [1] -37.9% | [2] -50.3% | [3] 6.46% | [4] 5.07% | [5] -95.8% | [7] -4.38% | [8] -69% | [9] -33.7% | [12] -2.78% | [13] -80.5% | [14] 5.47% | [15] -69.7% | [16] -7.4%
inactive: [6] 10.1% | [10] 66.9% | [11] 24.1% | [17] 109% | [18] 12.4%

O=C(NNc1nc2cc(F)ccc2n2c(CN3CC4CNCC4C3)ccc12)c1ccncn1 (stereo unspecified)
inactive: [1] 28.9% | [2] 31.7% | [3] 49% | [4] 22.2% | [6] 32.6% | [9] 23.2% | [10] 42.7% | [11] 12.7% | [13] 15.6% | [14] 29.9% | [16] 12.1% | [17] 59% | [18] 12.7%
active: [5] 9.87% | [7] -13.4% | [8] 6.59% | [12] 7.46% | [15] 8.07%

CCN1CCN(Cc2ccc(C(=O)Nc3cccc(C#Cc4cccc5[nH]nc(N)c45)c3)cc2C(F)(F)F)CC1
active: [1] -87.6% | [2] -10.5% | [3] -62% | [4] -88.7% | [5] -94.6% | [6] -14% | [7] -74.7% | [8] -92.6% | [9] -95% | [10] -80.7% | [11] -93.1% | [12] -76.1% | [13] -94.2% | [15] -98.2% | [16] -91.7% | [17] -84.6% | [18] 3.6%

O=C1Nc2ccc([N+](=O)[O-])cc2C1=Nc1ccccc1
inactive: [1] 92.5% | [2] 122% | [3] 101% | [4] 96.6% | [5] 106% | [6] 94.4% | [7] 59.7% | [8] 97.2% | [9] 108% | [10] 104% | [11] 95.9% | [12] 89.3% | [14] 111% | [15] 78.2% | [16] 77.2% | [17] 116% | [18] 103%

CN1CCN(c2ccc(C(=O)/C=C/c3cc(C(F)(F)F)cc(C(F)(F)F)c3)cc2)CC1
active: [1] -84.2% | [2] -3.47% | [3] -82.3% | [4] -85% | [5] -94.9% | [6] -26.4% | [7] -85.4% | [8] -89.7% | [9] -96.8% | [10] -86.2% | [11] -73.2% | [12] -79.8% | [13] -92.5% | [14] -88.7% | [16] -73.7% | [17] -70% | [18] 5.57%

CN1CCN(Cc2ccc(C(=O)Nc3cccc(C#Cc4cccc5[nH]nc(N)c45)c3)cc2C(F)(F)F)CC1
active: [1] -93.9% | [2] -50.3% | [3] -82.5% | [4] -89.7% | [5] -79.2% | [6] -22.9% | [7] -88% | [8] -92% | [9] -97.4% | [10] -88.9% | [11] -93.6% | [12] -94.7% | [13] -98.2% | [14] -96% | [15] -98.3% | [16] -88.5% | [17] -80.7% | [18] -20%

CN(C)CCn1c2ccccc2c2nc3cc(C(F)(F)F)ccc3nc21
inactive: [1] 19.4% | [2] 27.6% | [3] 44.5% | [4] 36.4% | [5] 38.1% | [19] 28.3% | [7] 44.8% | [9] 44.4% | [10] 56.4% | [11] 64.3% | [12] 21.7% | [13] 11.9% | [14] 108% | [15] 13.5% | [16] 11% | [17] 75.8% | [20] 23.8%

COc1cc2oc(-c3cccc(C(=O)Nc4ccc(Cl)cc4)c3)cc(=O)c2c(OCC(=O)N[C@@H](Cc2ccccc2)C(=O)O)c1OC
inactive: [1] 112% | [2] 112% | [3] 112% | [4] 98.2% | [5] 109% | [19] 96.1% | [7] 97.8% | [8] 83.4% | [9] 95.5% | [10] 116% | [11] 107% | [12] 105% | [13] 90.8% | [14] 134% | [17] 102% | [18] 98.9% | [20] 110%

CC1[C@H]2[C@H](C[C@H]3[C@@H]4CC=C5c6sc(Nc7ccccc7F)nc6CC[C@]5(C)[C@H]4CC[C@@]32C)O[C@]12CC[C@@H](C)CO2 (stereo partly specified)
inactive: [17] 17.5%
active: [1] -80% | [2] -79.3% | [3] -55.6% | [4] -37.5% | [5] -88.2% | [19] -58.1% | [7] -70.8% | [8] -90.4% | [9] -97.1% | [10] -83% | [11] -52.5% | [12] -69.4% | [13] -93.1% | [14] -60.2% | [15] -75.4% | [16] -82.2% | [18] -21.5% | [20] -16.2%

OCNc1ccc(-n2cnc3cc(-c4ccc(O)cc4)ccc32)cc1C(F)(F)F
inactive: [1] 15.5% | [2] 21.2% | [3] 17.6% | [4] 35.2% | [5] 16.8% | [6] 45.6% | [7] 33.5% | [9] 27.5% | [10] 21.7% | [11] 34.7% | [12] 19.7% | [13] 13.1% | [14] 46.6% | [15] 12.2% | [16] 33.5% | [17] 74.9% | [18] 31.9% | [20] 15%

CC(=O)Nc1cccc(Nc2nc(NCc3ccccc3)c3ccccc3n2)c1
active: [1] -87.1% | [2] -86.5% | [3] -93.8% | [4] -98.3% | [5] -76.4% | [19] -98.2% | [7] -97.8% | [9] -95.9% | [10] -89.2% | [11] -97.6% | [12] -90.2% | [13] -98.5% | [14] -96.7% | [15] -100% | [16] -94.8% | [17] -99.3% | [18] -13.8% | [20] -61%

CN1CCN(/C(=N\c2sc(-c3ccccc3)nc2-c2ccccc2)c2ccccc2)CC1
inactive: [1] 16.7% | [3] 90% | [4] 100% | [5] 86% | [6] 56.8% | [7] 75.7% | [9] 57.7% | [10] 115% | [11] 81.3% | [12] 82.7% | [13] 82.4% | [14] 105% | [16] 72.7% | [17] 122% | [18] 57.3% | [20] 40.9%
active: [2] 9.91%

O=C(Cn1c2c(sc1=O)[C@H]1[C@@H](O)[C@@H](O)[C@H](O)[C@@H]1CS2)N1CCOCC1
inactive: [1] 107% | [2] 106% | [3] 82.3% | [4] 103% | [5] 99.2% | [19] 102% | [7] 101% | [9] 107% | [10] 100% | [11] 100% | [12] 102% | [13] 91.1% | [14] 88.2% | [15] 102% | [16] 94.7% | [17] 99.3%

CN(C)c1nc(NCCNS(=O)(=O)c2ccc(C(=O)/C=C/c3ccc(F)cc3)cc2)nc(Nc2ccc(F)cc2)n1
active: [1] -91.7% | [2] -100% | [3] -16.4% | [4] -74.8% | [5] -100% | [19] -99.6% | [7] -97.1% | [8] -100% | [9] -100% | [10] -90.2% | [11] -49% | [12] -99.8% | [13] -49.1% | [14] -41.4% | [15] -81.2% | [16] -51.9% | [17] 9.88% | [18] 4.06% | [20] -17.2%
